For 93 compounds, inhibition results are on record in PubChem BioAssay AID588475 (Sanford-Burnham Center for Chemical Genomics, 2011).

The campaign covered roughly 350,000 compounds. About 2,100 (0.6%) were called active. Many of the other results were omitted from the sample, so actives are more common in it than they were. Values without a mark were called inactive.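 The calls were made as follows: active = inhibition of the ligand-induced calcium signal above about 50% at the single tested concentration (limit read from the data); inactive = the rest.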

A word on the inhibition: it is the drop in the measured response relative to a control, in per cent.

This test in a line: antagonists of CRF-BP/CRF-R2 complex, primary screen, cell-based, HEK293, calcium dye fluorescence, uHTS (AID 588475). The note with it: CRF-induced calcium fluorescence, at 11.8 µM, active compounds read high.
As for `COc1ccc(S(=O)(=O)N2CCOCC2)cc1NC(=O)COc1ccccc1`, the inhibition is 12.8%.
Under `CCN(CC)CCN(C(=O)c1cc(Cl)sc1Cl)c1nc2cc3c(cc2s1)OCO3` stands -22.2%; under `CCOC(=O)C(C)N(c1ccccc1Cl)S(C)(=O)=O` (stereo not drawn), -3.83%.
With `O=C(COC(=O)c1ccc(O)cc1O)NC(=O)c1ccccc1`, the inhibition was -7.02%.
Under `Cn1c(-c2ccc(C(=O)c3ccccc3)s2)nc2ccccc21` stands 6.07%; under `COc1ccc(NC(=O)C(=O)NCC(=O)Nc2cccc(C(F)(F)F)c2)cc1`, 55.4% (active).
Then `O=C1/C(=C/c2ccc(F)cc2)SC(=S)N1CCCC(=O)N1CCCCC1CCO` (stereo not drawn), with -17.3%; and `CCOc1ccc(NC(=S)NC(=O)/C=C/c2ccc(OC)cc2)c([N+](=O)[O-])c1`, with -8%.
In the case of `COC(=O)c1ccc(NC(=O)c2ccccc2NS(=O)(=O)c2ccccc2)cc1`, the inhibition is 61% (active).
Take `COC(=O)c1ccc(CN2C(=O)NC(c3ccccc3)(c3ccccc3)C2=O)o1`: the inhibition is 0.1%.
Then `COc1ccc(S(=O)(=O)N2CCN(C(=O)c3cccs3)CC2)cc1OC`, with 22.7%; and `Cc1ccc(CNC(=O)CCNC(=O)Cn2ccc3ccccc3c2=O)cc1`, with 87.1% (active); and `CC(C)NC(=O)CSc1ccccc1C(=O)NCc1ccc2c(c1)OCO2`, with 17%.
In the case of `Cc1ccc(OCC(=O)Nc2ccccc2C(=O)NC2CC2)cc1C`, the inhibition was 0.16%.
Under `Cc1[nH]n(-c2cccc(Cl)c2)c(=O)c1-c1ccc(Cl)cc1` stands 50.6% (active); under `O=C(NCC(=O)N(c1ccccc1)C(C(=O)NCC1CCCO1)c1ccccc1)c1cccs1` (stereo not drawn), -1.33%; under `COc1cccc(NC(=O)Nc2ccc(F)cc2)c1`, -2.92%.
Under `CCCCCCCCCCCC(=O)O` stands 16.1%.
Turning to `COc1ccc(C(CC(=O)Nc2ccc(C)cc2)NC(=O)C(F)(F)F)cc1` (stereo not drawn), the inhibition was -3.52%.
Then `CN(C)c1ccc(C=C2C(=O)OC3(CCCC3)OC2=O)cc1`, with 66.8% (active); and `CN1CCN(C2=NCCO2)CC1`, with 0.22%; and `N#Cc1ccc(-c2ccc(Cl)cc2)nc1Oc1ccc(F)cc1`, with -14%.
As to `O=C(Cc1cccs1)N(CC1CCCO1)C1(C(=O)NC2CCCCC2)CCCCC1` (stereo not drawn), the inhibition is -14.9%.
Regarding `Cc1nc(N)c(Br)c(C)c1Br`, the inhibition was -2.67%.
Under `CC(C)CCOc1ccc(C(=O)Nc2cc(S(=O)(=O)N3CCOCC3)ccc2N2CCOCC2)cc1` stands 19.1%; under `Cc1ccccc1C(CC(=O)c1cccs1)C(C#N)C#N` (stereo not drawn), -24.6%.
Consider `C[C@@H]1CN([C@H](C)CO)C(=O)CCCn2nncc2CO[C@@H]1CN(C)C(=O)OCc1ccccc1`, for which the inhibition was -0.52%.
On to `CCS(=O)(=O)C1=NSC2=NC(=O)/C(=C\c3ccc(OS(=O)(=O)c4ccccc4)cc3)C(=N)N21`, for which the inhibition is 0.32%.
Then `Cc1nn(C)c(Oc2ccccc2)c1CCNS(=O)(=O)c1ccc(F)cc1`, with -3.36%; and `CCc1nnc(NC(=O)CSc2nc(SC)ns2)s1`, with -5.79%; and `Cc1cccc(CSc2nc3c(c(=O)n2C)SCC3)c1`, with 59.8% (active).
Under `Cc1ccccc1N1CCN(C2CCCN(C(=O)c3cn4c(C)cccc4n3)C2)CC1` (stereo not drawn) stands 53.6% (active); under `COc1ccc([N+](=O)[O-])cc1N(CC(O)CN(CC(C)C)CC(C)C)S(=O)(=O)c1ccc(C)cc1` (stereo not drawn), -23.4%.
Under `COc1cccc(CNC(=O)CCC2CCCN(C(=O)c3ccc(F)c(Cl)c3)C2)c1` (stereo not drawn) stands 6.37%.
For the compound `COc1ccccc1-n1c(C)nc2cc(C(=O)NCc3ccc4c(c3)OCO4)ccc21`, the inhibition is 20.9%.
Under `CC(C)[C@H](NC(=O)N1CCn2c1nc1ccccc12)C(=O)NCc1ccc2c(c1)OCO2` stands -3.94%; under `O=S(=O)(Nc1cc(Cl)ccc1N1CCOCC1)c1ccccc1Cl`, 3.16%.
Under `COc1ccc(/C=C2/CCCc3ccccc3C2=O)cc1` stands 4.03%; under `CCCCOC(=O)c1ccc(NC(c2ccc(C)cc2)P(=O)(OC)OC)cc1` (stereo not drawn), 102% (active); under `Cc1c(OC(C)C(=O)NCC2CCC(C(=O)O)CC2)ccc2c1oc(=O)c1ccccc12` (stereo not drawn), 4.13%.
Under `CCc1ccc(N2CC(C(=O)N3CCCCCC3)CC2=O)cc1` (stereo not drawn) stands -21.4%.
Turning to `Cc1ccc(/C=N/NC(=S)Nc2cccc(S(=O)(=O)N(C)C)c2)o1`, the inhibition is 82.9% (active).
Under `O=C(NCC(=O)N(CC1CCCO1)C(C(=O)NC1CCCCC1)c1ccccc1)c1ccco1` (stereo not drawn) stands 2.38%; under `CCCN(CCc1ccccc1)C1CCc2c(O)cccc2C1` (stereo not drawn), -13%.
Regarding `COc1ccc(CCNC(=O)c2nnc(CS(=O)(=O)c3ccccc3)o2)cc1OC`, the inhibition is -36.1%.
Under `O=C(NCCS(=O)(=O)c1ccc(Br)cc1)c1ccccc1Cl` stands 71.2% (active).
Under `COc1cc(-c2nnc(NC(=O)C3=COCCO3)o2)cc(OC)c1OC` stands -9.37%.
Then `Cc1cc(C(=O)OCC(=O)Nc2nccs2)c2ccccc2n1`, with 8.78%; and `O=C(CNCc1ccc(F)cc1)Nc1ccccc1-c1ccccc1`, with -15%.
For the compound `OCC1OC(n2cnc3c(N4CCCC4)ncnc32)C(O)C1O` (stereo not drawn), the inhibition is -7.64%.
Under `COc1ccccc1C(=O)Nc1ccccc1C(=O)Nc1ccccc1` stands 6.12%.
Under `CCCNS(=O)(=O)c1ccc(CCC(=O)N2CCCC2)cc1` stands 0.99%.
Then `Cc1ccc(S(=O)(=O)NNC(=S)NC(C)(C)C)cc1`, with 0.02%.
As to `Cc1ccc(C(=O)Nc2nnc(C3=COCCO3)o2)cc1C`, the inhibition was 51.4% (active).
Under `CCOc1cc(/C=N/NC(=O)OC)ccc1OCCSc1ccc(Cl)cc1` stands -13.1%; under `CC(O)c1ccc(OCCN(C)c2ccccn2)cc1` (stereo not drawn), -5.71%; under `Cc1nn(-c2ccccc2)c(Cl)c1/C=N/NC(=O)c1nn(C)cc1[N+](=O)[O-]`, 15.5%.
Under `Cn1nc(N)c2ncc(C(Cl)(Cl)Cl)nc21` stands 73.4% (active); under `CC1CCN(C(=O)/C(=C\c2ccccc2)NC(=O)c2ccccc2)CC1`, 8.16%.
Then `CC(C)=N/N=C1/NC(=O)C(Cc2ccccc2)S1` (stereo not drawn), with 2.42%; and `COc1ccc(CCNC(=O)C2CCN(c3nn4c(=O)cc(C)nc4s3)CC2)cc1OC`, with -3.66%; and `CN1CCN(CC(=O)C23CC4CC(CC(C4)C2)C3)CC1`, with 7.99%.
As to `CC1CCc2[nH]c3ccc(C(=O)N(C)CC(=O)Nc4cccc(F)c4)cc3c2C1` (stereo not drawn), the inhibition was 104% (active).
Under `O=C(N/N=C/c1cc(Br)c(O)c([N+](=O)[O-])c1)C(O)(c1ccccc1)c1ccccc1` stands 4.64%.
Take `Cc1cc(OC(=O)c2ccc(Cl)cc2)cc(=O)n1C`: the inhibition is 11.4%.
Then `Cc1c(Br)ccc(NC(=O)COc2ccccc2C(N)=O)c1C`, with -2.05%.
Under `Cc1cc(C)nc(NC2=NCC(=O)N2c2ccc(Cl)cc2)n1` stands 10.7%.
Then `O=C(NCCCN1CCOCC1)c1ccccc1NS(=O)(=O)c1ccc(Br)cc1`, with 1.32%; and `O=C(CSc1nnnn1-c1ccc(O)cc1)c1ccc(F)cc1`, with 4.96%; and `Cc1cc([N+](=O)[O-])ccc1NC1CCCC1`, with 72% (active).
With `CCCn1nc(Oc2nc(NC(C)C)nc(N(C)C)n2)ccc1=O`, the inhibition was 2.18%.
Under `O=C(COc1ccc(NC(=O)c2ccccc2[N+](=O)[O-])cc1)c1ccc(F)cc1` stands 20.8%.
Under `C=CCOc1ccc(/C=C2\SC(=S)N(CCC(=O)O)C2=O)cc1` stands 53.9% (active); under `Cc1ccsc1/C=N/NC(=O)Cc1cc(=O)[nH][nH]1`, 14.1%; under `O=C(NNC(=S)NC1CC2CCC1C2)c1ccc(Cl)cc1` (stereo not drawn), -9.96%.
With `CC(=O)c1cccc(-n2nnnc2SCC(=O)NNC(=O)C2CCCCC2)c1`, the inhibition was 12.7%.
Then `Cc1ccc(S(=O)(=O)/N=C(\CN2CCOCC2)N2CCOCC2)cc1`, with 12.5%; and `Cn1nnc2cc(C(=O)NCCC3=CCCCC3)ccc21`, with 69% (active).
Under `c1ccc(C(=NNc2nc3ccccc3s2)c2ccccn2)cc1` stands -36.8%; under `COc1ccc(C2C(C#N)=C(N)Oc3n[nH]c(C)c32)cc1CN1CCN(c2ccc(F)cc2)CC1` (stereo not drawn), 3.36%; under `NC1=NC(=O)S/C1=C\c1ccc(O)cc1`, 51% (active).
Then `COc1ccccc1C(=O)Nc1ccc(C)c(S(=O)(=O)N2CCCCC2)c1`, with -0.27%; and `O=C(CSCC(=O)Nc1cccc([N+](=O)[O-])c1)Nc1ccccc1`, with 54% (active); and `O=C1CCC(CCC(=O)N2CCCC(C(=O)c3ccc(Cl)cc3)C2)=NN1` (stereo not drawn), with -7.3%.
With `Cc1c(NC(=O)c2coc(=O)c(Br)c2)c(=O)n(-c2ccccc2)n1C`, the inhibition was -18.5%.
Then `COC(C[C@@H](O)C[C@H](O)[C@H](C)OCc1ccccc1)OC`, with 10.3%; and `Cc1ccc(NS(=O)(=O)c2ccc(C(C)C)cc2)cc1S(=O)(=O)N1CCOCC1`, with -10.7%; and `CCCc1nc2c(C)cc(-c3nc4ccccc4n3C)cc2n1Cc1ccc(-c2ccccc2C(=O)O)cc1`, with 17.1%.
Then `CC1CCN(C(=S)NC2CC3CCC2C3)CC1` (stereo not drawn), with 18.3%; and `O=C1/C(=C/c2cccs2)CCc2ccccc21`, with -1.09%; and `O=C(COC(=O)c1cncc(Br)c1)Nc1ccc(S(=O)(=O)N2CCOCC2)cc1`, with 5.84%.
Then `Cc1cc([N+](=O)[O-])ccc1NCc1cccc([N+](=O)[O-])c1`, with 34.2%.
Regarding `COC(=O)[C@]1(Cc2ccccc2)N[C@H](CN(C)S(=O)(=O)c2ccc(OC(F)(F)F)cc2)[C@@H]2C(=O)N(Cc3ccccc3)C(=O)[C@@H]21`, the inhibition is -0.07%.
